The list is not random: actives were taken first. Their share in the collection is about 11%.
PNC assembly inh = perinucleolar compartment assembly inhibition. PC3M PTB-GFP, PNC prevalence imaging, 16 h; active compounds read low. activity change (PNC), negative = inhibition, % at 10 µM. actives 3.1% (n = 140,000);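 active = readout at or below -70, meaning at least 70% loss of cells showing the perinucleolar compartment, a nuclear body marking cancer cells; inconclusive = readout between -30 and a set limit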
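PC3M cells stably expressing PTB-GFP, 750–1000 cells/well, treated 16 h at 37 °C with compound (23 nl of library stock), in duplicate. After paraformaldehyde fixation and Hoechst stain, imaged at 20x; PNC prevalence scored by image analysis.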
ALDH1A1 inh = ALDH1A1 (human) enzyme inhibition; P00352; Purified ALDH1A1, NADH fluorescence, propionaldehyde substrate; Potency, µM (top dose mostly 75.3 µM), hits mostly inhibitors; actives 7.3% (n = 220,000); AID 1030
HPGD block = inhibitors of human 15-hydroxyprostaglandin dehydrogenase (HPGD) | Potency, µM, hits mostly inhibitors | purified HPGD, NADH fluorescence kinetic, PGE2 substrate | AID 894 | actives 4.3% (n = 150,000)
Target sequence (P15428 whole entry, looked up): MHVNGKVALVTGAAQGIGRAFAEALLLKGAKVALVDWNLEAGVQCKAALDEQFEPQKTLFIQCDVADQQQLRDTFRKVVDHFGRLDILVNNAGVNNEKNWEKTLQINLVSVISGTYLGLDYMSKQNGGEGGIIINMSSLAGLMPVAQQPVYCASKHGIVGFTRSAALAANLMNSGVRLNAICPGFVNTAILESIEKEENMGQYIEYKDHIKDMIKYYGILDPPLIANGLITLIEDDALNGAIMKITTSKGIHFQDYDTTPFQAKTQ
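20 nM HPGD preincubated 15 min at room temperature with compound in 50 mM Tris-HCl pH 8, 0.01% Tween 20. Started with 1 mM NAD+ and 30 uM prostaglandin E2; NADH fluorescence (360/450 nm) read 5 times over 30-s intervals, last minus first.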
Each line names hits and unclear results; the compound was inactive in the other large screens. Unless noted, calls follow the shape of the dose curve; as a rule, active = well fitted inhibition curve with a large enough effect (not every such curve was filed as active); inconclusive = small, poorly fitted or top-dose-only effect, or another doubt; inactive = no such curve, though single readings can be large or run the other way.

COc1ccc(CC(=O)OCC(=O)NCCc2ccccc2)cc1OC	none
N#Cc1nc(-c2cccs2)oc1NCCCN1CCOCC1	ALDH1A1 inh inconclusive, HPGD block inconclusive
COc1ccc(CCNC2CC(=O)N(CCc3ccccc3)C2=O)cc1OC (stereo unspecified)	ALDH1A1 inh inconclusive
O=C(CSc1ncnc2c1oc1ccccc12)c1cccs1	none
O=C1CC(c2ccc(F)c(Br)c2)C2=C(CCCC2=O)N1 (stereo unspecified)	none
CN(Cc1ccccc1)C(=O)CC(c1ccccc1)c1cc(Cl)ccc1O (stereo unspecified)	none
O=C1NC2(CCCCC2)Cc2ccccc21	PNC assembly inh inconclusive, ALDH1A1 inh inconclusive
CCCN1C(=O)/C(=C/c2cc(C)n(C)c2C)SC1=Nc1ccc(OCC)cc1	ALDH1A1 inh 3.16µM
O=C(Nn1c(=S)[nH]c2ccccc2c1=O)c1ccncc1	PNC assembly inh inconclusive
O=C(NCc1ccc2c(c1)OCO2)c1nnc(Cc2ccc(Cl)cc2)o1	none
Cc1cccc(NC(=O)CCc2ccc(C)o2)c1	PNC assembly inh -80
CN(Cc1cccs1)C(=O)COc1ccc(-c2nnco2)cc1	none
CC(C)Cc1nc2oc3c(N4CCN(CCO)CC4)ncnc3c2c2c1CCCC2	PNC assembly inh inconclusive, ALDH1A1 inh 7.9µM
Cc1ccc(C)c(N2CCN(C(=O)c3csc(C)c3C)CC2)c1	none
CCCOc1ccc(C2NC(=S)NC(c3ccccc3)=C2C(=O)Nc2ccc(C)cc2)cc1OC (stereo unspecified)	PNC assembly inh inconclusive, ALDH1A1 inh 0.35µM
O=S(=O)(c1ccccc1Cl)N1CCCC1c1nc(-c2ccc(Cl)cc2)no1 (stereo unspecified)	none
CCn1c(SCC(N)=O)nc2sc3c(c2c1=O)CCCC3	ALDH1A1 inh inconclusive
CCC(=O)Nc1ccc(C(=O)NNC(=O)c2ccc([N+](=O)[O-])cc2)cc1	none (no result: PNC assembly inh, HPGD block)
Cc1cc(SCC(=O)c2ccc(Br)cc2)cc(C)[o+]1	ALDH1A1 inh 3.2µM (no result: PNC assembly inh)
C/C(CC(=O)Nc1ccc(OCc2ccccc2)cc1)=N\NC(=O)C(=O)Nc1ccc(C)c(Cl)c1	ALDH1A1 inh 14µM
CC(C)c1ccc2c(c1)[C@H]1OCC[C@H]1[C@@H](c1cccs1)N2	PNC assembly inh -109, HPGD block 7.9µM
CCCCC1=NN(C(=O)c2ccco2)C(O)(C(F)(F)F)C1 (stereo unspecified)	none (no result: PNC assembly inh, HPGD block)
Cc1nnc2n(c1=O)N=C(c1ccc(Cl)cc1)CS2	ALDH1A1 inh inconclusive
CCOC(=O)c1sc2nc3c(cc2c1N)COC(C)(C)C3	ALDH1A1 inh inconclusive
CCOC(=O)CC(=O)CSc1nc(C)nc2c1oc1ccccc12	ALDH1A1 inh inconclusive, HPGD block inconclusive
NC(N)=NCCCC(=O)O	none (no result: PNC assembly inh)
O=C(O)C1Nc2c(C(=O)N3CCOCC3)cccc2C2C=CCC12 (stereo unspecified)	PNC assembly inh inconclusive, ALDH1A1 inh inconclusive, HPGD block 25µM
O=C(Nc1ccc(-c2csc(-c3ccccc3)n2)cc1)c1ccccc1Cl	ALDH1A1 inh inconclusive, HPGD block inconclusive
COc1ccc(N2C(=O)CCC2=O)c(OC)c1	none (no result: PNC assembly inh, HPGD block)
COc1ccc(-c2csc(NS(=O)(=O)c3ccc([N+](=O)[O-])cc3)n2)cc1	none
COCCNC(=S)N/N=C(\C)c1ccc(C)c([N+](=O)[O-])c1	none
COc1ccc(NC(=O)c2cc(=O)[nH]c(=O)[nH]2)cc1S(=O)(=O)Nc1ccccc1Cl	none (no result: PNC assembly inh, HPGD block)
C/C(=N\n1cnnc1)c1ccc(C#N)cc1	none (no result: PNC assembly inh, HPGD block)
Cc1nc(SCc2cccc(Oc3ccccc3)c2)n[nH]1	none
Cc1ccc(SCC(=O)NCCSC(C)(C)C)cc1	none
O=C(NCc1ccccc1)c1ccc2c(=O)n(CCCN3CCCC3=O)c(=S)[nH]c2c1	ALDH1A1 inh 4.47µM
Cc1cc(-c2nnnn2-c2ccc(F)cc2)no1	none (no result: PNC assembly inh, HPGD block)
CCOc1cccc(C(=O)NC2CCCCC2)c1	PNC assembly inh inconclusive, HPGD block 28µM
S=c1[nH]nc(-c2ccc(Cl)cc2)n1CCCN1CCOCC1	none (no result: PNC assembly inh, HPGD block)
COc1ccc(S(=O)(=O)N2CCC(C(=O)Nc3cccc(Cl)c3)CC2)cc1OC	none
COc1ccc(NC(=O)c2ccc(-c3nn(C)c(=O)c4ccccc34)cc2)cc1	none (no result: PNC assembly inh, HPGD block)
COC(=O)C1=C(C)NC(=O)CC1c1ccccc1 (stereo unspecified)	none
CCCSC1=C(C#N)C(c2cc(OC)ccc2OC)CC(=O)N1 (stereo unspecified)	HPGD block 22µM
Cc1cc(C)nc(SCc2nnc(SCC(=O)Nc3cc(C(F)(F)F)ccc3Cl)o2)n1	HPGD block inconclusive
C=CC[C@H]1CC(C)=C[C@H](CC=C)N1	none (no result: PNC assembly inh, HPGD block)
N#C/C(=C(/O)COc1ccc(Br)cc1)c1nnc2n1CCCCC2	none (no result: PNC assembly inh, HPGD block)
CCN1CCN(C2=NC(=O)/C(=C/c3ccc(C)o3)S2)CC1	ALDH1A1 inh 20µM
CC(C)(C)NS(=O)(=O)c1cccc(S(=O)(=O)c2cccc(S(=O)(=O)NC(C)(C)C)c2)c1	HPGD block 20µM
CCn1c(SCc2ccccc2)nnc1C1CCN(S(=O)(=O)c2ccc(OC)cc2)CC1	ALDH1A1 inh 5µM
COc1cccc(-c2nnc3sc(-c4ccccc4)nn23)c1	PNC assembly inh inconclusive
CCN1C(=O)[C@H]2[C@H]3[C@H](O)[C@H](O)C/C(=N/OCC(C)C)[C@@H]3CC[C@@H]2C1=O	none (no result: PNC assembly inh, HPGD block)
O=C1OC(c2ccccc2)/C(=C(/O)c2ccccc2)C1=O (stereo unspecified)	PNC assembly inh inconclusive, ALDH1A1 inh 0.794µM
CS(=O)(=O)N(CC(=O)Nc1cccnc1)c1ccc2c(c1)OCO2	none
COc1ccc(N/N=C(/N=Nc2nc(C)cc(=O)[nH]2)c2ccccc2)cc1	none
O=C(CSc1nc2cc(Cl)ccc2s1)c1cc2ccccc2o1	ALDH1A1 inh 28µM, HPGD block inconclusive
CN(CC(O)Cn1cnc2c1c(=O)n(C)c(=O)n2C)c1ccccc1 (stereo unspecified)	none (no result: PNC assembly inh, HPGD block)
COc1cccc2c1CCC1=CC(=O)CC[C@@]12C	ALDH1A1 inh inconclusive (no result: PNC assembly inh)
COc1ccc(NC(=O)Nc2ccc(Cc3ccncc3)cc2)cc1OC	none
CCSc1nc2sc3c(c2c(=O)[nH]1)CCCC3	none
O=C(Nc1ccccc1)C1=C[C@H](c2ccc3c(c2)OCO3)C[C@H](OCCCCO)O1	none (no result: PNC assembly inh, HPGD block)
O=C1CCCCCCC1Sc1ccccc1[N+](=O)[O-] (stereo unspecified)	ALDH1A1 inh inconclusive
COc1cc(OC)c(NC(=O)CCc2ccccc2)cc1Cl	HPGD block 16µM
O=C(N1CCN(Cc2ccccc2)CC1)C12CC3CC(CC(C3)C1)C2	ALDH1A1 inh 6.3µM
Cc1cc(NC(=O)CSc2nc3cc(Cl)ccc3s2)no1	none
CCc1cccc(OCCn2ccnc2)c1	PNC assembly inh -89.7, ALDH1A1 inh inconclusive
